# High-throughput results: PubChem BioAssay, National Center for Advancing Translational Sciences (NCATS)
# ATXN2 expr inh = Primary qHTS for Inhibitors of ATXN expression | HEK-293 ATXN2-luciferase reporter, luminescence, 24 h | Potency, µM (series often up to 57 µM), for inactives: at the top dose activity change, negative = inhibition, actives largely listed as inhibitors | 0.72% of 360,000 active | AID 1745845, 2022; further: potency means the concentration at half of the fitted maximal effect; on the % scale 0 is the no-effect control and ±100 the full control effect; nearly all actives have a fitted effect of over 55% in size
#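 qHTS (up to 57 uM final) was run with 24 h compound exposure of reporter cells at 37 °C. Each well was multiplexed: SteadyGlo luminescence measured ATXN2-luciferase expression after a fluorogenic Gly-Phe-AFC viability readout (25 uM final).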
# USP1-UAF1 inh = Inhibitors of USP1/UAF1: Primary Screen. recombinant USP1/UAF1, Ub-Rhodamine cleavage fluorescence. AID 743255, 2014. 0.23% of 390,000 active. Potency, µM (titrated, usually from 57.1 µM), without a hit: top-dose activity change, negative = inhibition, hits mostly inhibitors; further: potency means the concentration at half of the fitted maximal effect; on the % scale 0 is the no-effect control and ±100 the full control effect; nearly all actives have a fitted effect of over 60% in size
#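 Step one: compound is pinned into 1nM USP1/UAF1 in HEPES pH 7.8 buffer with TCEP. Step two: 15 min room-temperature incubation. Step three: Ub-Rho (150nM final) starts cleavage, tracked by fluorescence over six one-minute reads.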
# S2 tox = Viability Counterscreen for Primary qHTS for Inhibitors of ATXN expression; S2 cells (HEK-293 line with an ATXN2-luciferase reporter) viability, CellTiter-Fluor protease fluorescence, 24 h; Potency, µM (highest dose often 56.7 µM), actives largely listed as cytotoxic; 0.49% of 400,000 active; AID 651635, 2014; further: potency means the concentration at half of the fitted maximal effect; nearly all actives have a fitted effect of over 40% in size
# USP2a inh = qHTS Assay for Inhibitors of Ubiquitin-specific Protease USP2a Using CHOP2 as the Reporter; Ubiquitin carboxyl-terminal hydrolase 2 (Homo sapiens), O75604; USP2 core, Ub-CHOP2 coupled fluorogenic reporter, 485/531; Potency, µM (series often up to 38.3 µM), for the others: at the top dose activity change, negative = inhibition, most hits filed as inhibitors; 0.01% of 330,000 active;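 further: potency means the concentration at half of the fitted maximal effect; plate controls were DMSO wells for no effect and full inhibition by NEM control for full effect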
# Target sequence (O75604 whole entry, looked up): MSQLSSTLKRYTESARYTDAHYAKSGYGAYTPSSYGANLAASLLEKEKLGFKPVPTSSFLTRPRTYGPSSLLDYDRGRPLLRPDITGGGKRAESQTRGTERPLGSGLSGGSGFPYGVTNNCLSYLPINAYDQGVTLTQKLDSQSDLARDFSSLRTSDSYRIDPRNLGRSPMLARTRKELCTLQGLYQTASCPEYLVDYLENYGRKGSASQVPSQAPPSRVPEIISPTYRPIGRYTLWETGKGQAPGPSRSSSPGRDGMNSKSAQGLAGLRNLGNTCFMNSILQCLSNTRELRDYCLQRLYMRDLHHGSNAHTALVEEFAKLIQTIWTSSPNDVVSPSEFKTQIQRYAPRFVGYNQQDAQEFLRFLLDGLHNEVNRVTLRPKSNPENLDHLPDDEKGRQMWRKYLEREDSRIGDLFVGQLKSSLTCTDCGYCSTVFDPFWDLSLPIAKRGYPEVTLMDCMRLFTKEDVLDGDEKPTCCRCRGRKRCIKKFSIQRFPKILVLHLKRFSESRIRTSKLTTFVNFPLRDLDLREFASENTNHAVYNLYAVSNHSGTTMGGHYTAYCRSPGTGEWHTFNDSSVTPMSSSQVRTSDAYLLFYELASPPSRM
#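 USP2 core (10nM final) preincubated 30min RT with compound in 20mM Tris-HCl pH 8.0, 2mM CaCl2, 2mM beta-mercaptoethanol, 0.05% CHAPS; 25nM Ub-CHOP2 plus 25nM reporter substrate added, fluorescence (Ex485/Em531) read after 60min.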
# IL1B secr inh = qHTS for Inhibitors of Inflammasome Signaling: IL-1-beta AlphaLISA Primary Screen; THP-1 LPS/ATP IL-1B secretion, AlphaLISA, 16 h; active compounds read low; activity change, % at 57.5 µM; 4.7% of 360,000 active; in the data active means activity change below about -50%; inconclusive means mostly about -30% to -49%; further: on the % scale 0 is the no-effect control and ±100 the full control effect
#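 Secreted IL-1B measured by AlphaLISA bead assay after 16 h compound exposure of THP-1 cells; compounds (final up to 57.5 uM) added 1 h before LPS (250 ng/mL) and ATP (1.25 mM) stimulation; lower signal means less secretion.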
# * hit, by the source's call; i = inactive; u = inconclusive; x = no result given. Shown are actives, neighbours in structure and some others; about 4.8% of the full set was active somewhere. Unless noted, the call rests on the fitted dose curve; in most records, active means well fitted curve in the direction sought with a large enough effect; inconclusive means small, poorly fitted or top-dose-only effect, or another doubt; inactive means no such curve, though single readings can be large; an effect the other way counts as inactive or inconclusive.
SMILES,ATXN2 expr inh,USP1-UAF1 inh,S2 tox,USP2a inh,IL1B secr inh
CC(C)OC(=O)c1ccc(NCc2cc(O)ccc2O)cc1,u,-23.5%,x,x,-100.5*
COc1cc(OC)c(NC(=O)CCc2c(C)nc3c4c(C)cc(C)nc4nn3c2C)cc1Cl,4.1%,-3.2%,i,x,x
CC(C)c1cc(C(=O)N2CCCC(C(=O)c3ccc4ccccc4c3)C2)on1 (centres undefined),-4.9%,-26.0%,u,0.5%,-89.2*
COC(=O)c1cc(NC(=O)Nc2cccc(Cl)c2)ccc1Cl,u,-17.1%,i,-1.6%,-96.9*
Cc1cnc(Nc2ccc(CN3CCOCC3)cc2)nc1Nc1cccc(S(=O)(=O)NC(C)(C)C)c1,-9.3%,x,x,x,x
Clc1ccc2c(NNc3ccccc3Cl)ccnc2c1,1.4%,-3.0%,i,-1.0%,1.2
O=C1O/C(=C/c2ccccc2)c2ccccc21,5.2%,-24.6%,i,-0.2%,22.4
COc1cccc(/C=N/Nc2ncnc(N)c2[N+](=O)[O-])c1OC,8.91µM*,-0.7%,i,-2.7%,39.8
CC(=O)Nc1cccc(-c2cnc(N)c(C(=O)c3cccnc3)n2)c1,u,-3.4%,u,-3.7%,-98.7*
CCOc1ccc(S(=O)(=O)NC2CC2)cc1,3.4%,-15.5%,i,-0.3%,-0.5
Cn1c(Sc2ccccc2Cl)c(C=O)c2ccccc21,-4.4%,-19.5%,u,-0.1%,-62.7*
CCOc1cc(/C=C2\C(=O)N(Cc3ccc(C)cc3)C(C)=C2C(=O)OC)ccc1O,-5.8%,-8.5%,i,4.0%,-22.4
Cn1c(=Nc2ccccc2)sc2ccccc21,30.1%,-8.5%,i,-0.3%,14.6
CCCCCc1cc(=O)oc2c(C(CCN3CCCC(C)C3)c3cc(OC)c(OC)c(OC)c3)c(OC)cc(OC)c12 (centres undefined),u,-20.4%,31.6µM*,2.0%,-59.9*
CC(CC12CC3CC(CC(C3)C1)C2)NCc1ccccc1O (centres undefined),-53.2%,-19.6%,u,-0.2%,-85.1*
Cc1ccc(NC(=O)CN2CCC(Cc3ccccc3)CC2)cc1S(=O)(=O)N(C)C,-13.6%,-20.9%,i,-2.1%,-54.1*
Cc1scc(C(=O)N/N=C/c2ccc(OC(C)C)cc2)c1C,38.2%,-11.8%,i,-2.0%,-69.8*
CCCN(CCC)CCCNC(=O)c1ccc2c(Cl)c3c(nc2c1)CCC3,-29.7%,-6.8%,i,-3.8%,-66.5*
CCc1cnc(Nc2nc(C(N)Cc3ccc(F)cc3)cs2)nc1 (centres undefined),u,x,x,x,-62.3*
CC(=O)Nc1cccc(-c2csc(N)n2)c1,x,0.9%,i,1.8%,-3.8
O=C(CC1SC(=Nc2ccccc2)N(CCc2ccccn2)C1=O)Nc1ccc(F)cc1 (centres undefined),-5.3%,-14.1%,i,-0.4%,-9.4
CCCc1cc(-c2[nH]ncc2-c2ccc3c(c2)OCCCO3)c(O)cc1O,u,-9.7%,u,-11.1%,0.1
CC(=O)c1c(C)nc2ccccc2c1N,-5.7%,-2.0%,i,0.3%,-1.1
Cc1cc(N(C)Cc2ccccc2)nc2cc(O)ccc12,28.4%,-6.5%,x,3.1%,-56.2*
CN1CCN(C(=O)c2ccc(CSc3ccc(Cl)cc3)cc2)CC1,-27.6%,-14.8%,u,4.0%,-61.6*
SMILES,ATXN2 expr inh,USP1-UAF1 inh,S2 tox,USP2a inh,IL1B secr inh
COC(=O)c1ccc(C(=O)OC)c(NC(=O)N2CC3CCCN3c3ccccc32)c1 (centres undefined),x,-19.8%,x,x,x
CCN1C(=O)[C@H]2[C@@H](c3ccc(-c4ccc(OC)cc4)cc3)N3CCC[C@@]3(C(=O)OC)[C@H]2C1=O,5.8%,-21.0%,i,-3.9%,14.2
COc1ccccc1CN1C2CCCC1CC(NC(=O)/C=C/c1ccccc1)C2 (centres undefined),-0.7%,-15.9%,i,0.3%,-76.6*
CC(NCCC(Cc1ccccc1)c1ccco1)c1ccccc1 (centres undefined),-10.4%,-16.5%,i,1.0%,-59.2*
NC(=O)Nc1cc(-c2ccc(CN3CCOCC3)cc2)sc1C(N)=O,27.2%,x,x,x,x
COc1cc2ncnc(NCCc3ccccc3)c2cc1OC,-25.1%,-26.1%,u,-2.6%,0.0
CC(=O)Nc1cc(N=Cc2ccc(O)cc2O)c(Cl)cc1Cl,-2.8%,1.1%,u,3.7%,-101.7*
COc1ccc(-c2cc(C(=O)N3CCCC3)no2)cc1,8.91µM*,-13.9%,i,3.3%,-26.7
COc1ccc(C(C)=O)cc1CSc1nnc(Nc2ccccc2)s1,u,-10.8%,i,-0.6%,-28.2
COc1ccccc1Oc1nc2c(C)cccn2c(=O)c1/C=C(\C#N)c1nc2ccccc2[nH]1,-7.8%,u,i,x,x
COc1cc(=O)n2c(c1C(=O)N(C)Cc1nccs1)CCN(Cc1cc(C)cc(C)c1)CC2,x,x,i,x,x
O=C(O)[C@H]1O[C@H](Oc2cc3oc(-c4ccccc4)cc(=O)c3c(O)c2O)[C@H](O)[C@@H](O)[C@H]1O,-19.0%,x,x,x,x
NC(=O)C1=CC2C3C=CC2(O)C(=O)OC3O1 (centres undefined),21.2µM*,-7.3%,x,x,-96.4*
CCSC1=NC(C)(C)C=C(/C=C/c2ccc(Cl)cc2Cl)N1,-6.2%,-26.8%,i,-9.4%,-93.4*
O=C(Cc1nc2ccccc2[nH]1)c1ccc(Br)cc1,25.5%,-14.3%,i,0.6%,-60.4*
COc1ccc(CN2CCN(Cc3cccc(Oc4ccccc4)c3)CC2)c(OC)c1OC,-25.4%,-4.4%,i,-1.5%,-89.0*
COc1ccc(NC(=O)CSc2nc(=O)n(CCN(C)C)c3c2CCCC3)cc1,4.0%,-20.2%,i,1.1%,10.2
CCOC(=O)c1c(C)[nH]c(C(=O)C(C)Cl)c1C (centres undefined),-2.0%,-9.2%,i,6.3%,-100.5*
Cc1cc(C(=O)NOCCO)c(Nc2ccc(I)cc2F)n(C)c1=O,-4.7%,x,x,x,x
CCOC(=O)c1ccc(NC(=S)N(CCCN2CCCCC2)Cc2ccco2)cc1,-1.2%,-1.9%,i,3.6%,-52.7*
